# Bioassay records deposited in PubChem by several laboratories.
# PrPC TRFRET – inhibitors of human cell surface prion protein PrPC; TR-FRET read-out; inhibition, % at 13.8 µM; 370,000 compounds, 0.43% hits; AID 720596; in the data active = inhibition above about 24%
# GDH-TPI counter-1 – counter-screen for M. tuberculosis FBA inhibitors: GDH-TPI coupled enzymes; GDH-TPI coupled enzyme counterscreen, NADH absorbance; inhibition, % at 4.8 µM; 360,000 compounds, 1.2% hits; AID 588335; in the data active = inhibition above about 30%
# FBA Mtb inh – inhibitors of M. tuberculosis fructose-bisphosphate aldolase; P9WQA3; purified M. tuberculosis FBA, fluorescence read-out; inhibition, % at 1 µM; 360,000 compounds, 2.3% hits
# Target sequence (P9WQA3 whole entry, looked up): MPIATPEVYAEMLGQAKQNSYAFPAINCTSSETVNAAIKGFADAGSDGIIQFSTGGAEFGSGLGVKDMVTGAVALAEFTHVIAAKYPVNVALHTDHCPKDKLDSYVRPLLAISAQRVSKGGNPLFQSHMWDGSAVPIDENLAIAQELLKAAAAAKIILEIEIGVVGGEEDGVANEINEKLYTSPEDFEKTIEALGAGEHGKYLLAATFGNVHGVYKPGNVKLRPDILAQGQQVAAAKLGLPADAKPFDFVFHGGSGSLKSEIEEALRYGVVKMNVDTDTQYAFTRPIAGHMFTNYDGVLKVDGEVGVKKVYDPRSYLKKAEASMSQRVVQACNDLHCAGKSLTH
# BJeLR lethal – kills HRASV12-expressing BJeLR cells. BJeLR (HRASV12) viability, CellTiter-Glo ATP luminescence, 48 h. inhibition, % (no concentration beside the values). 300,000 compounds, 0.17% hits; in the data active = inhibition above about 50%
# PrP 5UTR inh – inhibition of PrP 5' UTR reporter expression. cell-based PrP 5' UTR mRNA reporter, plate reader. inhibition, % (no concentration beside the values). 340,000 compounds, 0.35% hits. AID 488862; in the data active = inhibition above about 52%
# PfHsp40 rescue – restores yeast growth despite PfHsp40 toxicity | S. cerevisiae expressing PfHsp40, growth rescue, ATP luminescence | growth rescue, % at 12.5 µM | 340,000 compounds, 0.68% hits | AID 504582; in the data active = growth rescue above about 28%, passing the limit was not always enough;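 note: yeast W303a lacking pdr1 and pdr3 grown in galactose medium; growth measured after three days at 30 °C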
# Mtb FBA confirm – Mtb FBA inhibition, confirmed | shares compounds with FBA Mtb inh | purified M. tuberculosis FBA, fluorescence read-out | inhibition, % at 1 µM | 5,600 compounds, 78% hits | AID 651616
# GDH-TPI counter-2 – inhibits GDH-TPI coupling enzymes, flagging Mtb FBA hits | GDH-TPI coupled enzyme counterscreen, fluorescence | inhibition, % at 1 µM | 5,600 compounds, 81% hits | AID 652141 | shares compounds with FBA Mtb inh; in the data active = inhibition above about 10%
# GDH-TPI DR – counter-screen for M. tuberculosis FBA inhibitors: GDH-TPI dose response; 170 compounds, 79% hits; GDH-TPI coupled enzyme assay, fluorescence, artifact counterscreen; shares compounds with FBA Mtb inh; IC50, µM; call rule not given here
# Numbers stand for hits; i = inactive; nt = no result shown; + = active, no number. Hits are enriched below; roughly 4.5% of the tested compounds scored in any of these assays. Cut-off read from the data, not from the text of the source, unless noted: active = inhibition above about 27%; inactive = the rest.
SMILES,PrPC TRFRET,GDH-TPI counter-1,FBA Mtb inh,BJeLR lethal,PrP 5UTR inh,PfHsp40 rescue,Mtb FBA confirm,GDH-TPI counter-2,others
COc1ccc(-c2[nH]c(-c3cccc(OC)c3)nc2SCC(=O)NC2CCCC2)cc1,i,i,40.4,i,i,i,123.6,99.7,
Cc1cc2nc(C3CCN(Cc4nnnn4Cc4ccccc4)CC3)[nH]c2cc1C,i,i,i,i,i,i,nt,nt,
Cc1c(CC(=O)O)c(=O)oc2c(C)c(OCc3ccccc3)ccc12,i,i,i,i,i,i,nt,nt,
O=C(OC12CCCN(C1)/C(=C/c1ccncc1)C2)c1ccc(Cl)cc1 (stereo not given),i,nt,nt,nt,nt,nt,nt,nt,
COC(=O)CCC1NC(=O)C(Cc2c[nH]c3ccccc23)NC(=O)C2CC(=O)OC(C)C(NC(=O)C(C)NC(=O)C3CCCN3C(=O)C3CCCN3C(=O)C(C)NC(C)=O)C(=O)NC(CC(C)C)C(=O)NC(CCCCNC(=O)CCC(C(=O)NC(Cc3ccc(O)cc3)C(=O)O)NC1=O)C(=O)NC(Cc1c[nH]c3ccccc13)C(=O)N1CCCC1C(=O)NC(CO)C(=O)N2 (stereo not given),i,nt,nt,nt,nt,nt,nt,nt,
Cc1ccccc1CN1CCCCC(NC(=O)Cc2cccs2)C1=O (stereo not given),i,nt,nt,nt,nt,nt,nt,nt,
C=C1CCN([C@@H](C)C(=O)NCc2ccc(OC)cc2)S(=O)(=O)c2ccccc21,i,i,i,i,i,i,nt,nt,
Oc1c(Cl)cc(Cl)cc1/C=N/NC(=S)NC1CC2C=CC1C2 (stereo not given),i,i,35,i,i,132,59,57,
O=C(COc1ccc2c3c(c(=O)oc2c1)CCCC3)NCc1ccccn1,i,i,86,i,i,i,+,+,
CC(C)(O)c1cc2ccc(C#Cc3ccsc3)cc2c(=O)o1,i,i,50,nt,i,i,32,31,
C[C@H](CO)N1C[C@H](C)[C@H](CN(C)S(=O)(=O)c2cccs2)OCc2cnnn2CCCC1=O,i,i,i,nt,nt,nt,nt,nt,
CCOC(=O)[C@]12CCCC3=C1N(CCC3)C(=O)[C@@H](CC(=O)N1CCCC1)C2,i,nt,nt,nt,nt,nt,nt,nt,
COc1ccc(C(=O)/C=C/c2ccccc2)c(O)c1,i,i,i,i,i,i,nt,nt,
Cc1c(O)ccc2c3c(c(=O)oc12)CCC(C)C3 (stereo not given),i,i,103,i,i,i,+,+,
COC(=O)c1cn(NC(=O)c2ccc([N+](=O)[O-])c(C)c2)c(=O)c2ccccc12,i,i,i,i,i,i,nt,nt,
CN1CCN(C(=O)c2cccc(-c3cnc4cnc(-c5ccccc5Oc5ccccc5)cn34)c2)CC1,i,i,36,nt,nt,nt,113,102,
CCCSc1nnc(NC(=O)c2sc3nc(-c4cccs4)ccc3c2N)s1,i,36.5,43.2,i,i,i,153.4,115.6,
O=C1NC(c2cccc3ccccc23)Nc2ccccc21 (stereo not given),i,i,29,nt,i,i,37,32,
COC(=O)[C@]12C[C@H](CC(=O)NCCCN3CCCC3=O)C(=O)N(CCC3=CCCCC3)C1=C[C@H](C(C)C)O[C@@H]2C1CC1,i,nt,nt,nt,nt,nt,nt,nt,
C#CCOCCOCCOCCNc1nc(N2CCN(C(=O)CCCCCCCCCCNC(=O)[C@H]([C@@H](C)CC)n3cc(CCCCN=C(N)N)nn3)CC2)nc(N2CCN(C(=O)CCCCCCCCCCNC(=O)[C@H](CO)n3cc(CCCCCN)nn3)CC2)n1,nt,i,i,nt,i,i,nt,nt,
O=C(Nc1ccc2oc(-c3cccnc3)nc2c1)c1cccnc1,i,i,i,i,i,i,nt,nt,
O=C(NCCc1c[nH]c2ccccc12)C(=O)Nc1cc2c3c(c1)CC(=O)N3CCC2,i,i,i,i,i,i,nt,nt,
CCOCCCNC(=O)c1oc2ccc3c(c2c1C)C(O)CC(C)(C)O3 (stereo not given),i,i,33.4,i,i,i,34.5,24.9,
COc1cc(OC)cc(-c2c(C#Cc3ccsc3)c3cc(Br)ccc3n2C)c1,i,i,i,nt,i,i,nt,nt,
CCc1cc(=O)oc2cc(C)cc(OC(C)C(=O)NCc3ccccn3)c12 (stereo not given),i,i,50.3,i,i,i,66.1,48.4,
SMILES,PrPC TRFRET,GDH-TPI counter-1,FBA Mtb inh,BJeLR lethal,PrP 5UTR inh,PfHsp40 rescue,Mtb FBA confirm,GDH-TPI counter-2,others
COc1cc(OC)cc(-c2c(-c3cccs3)c3cc(-c4ccc5cc[nH]c5c4)ccc3n2C)c1,i,37.9,28.1,nt,i,i,116.2,110.6,
C[C@@H]1/C=C/CC(=O)N[C@H](c2ccc3ccccc3c2)[C@H](C)/C=C/CC(=O)N[C@@H]1c1ccc2ccccc2c1,i,nt,nt,nt,nt,nt,nt,nt,
COc1ccc(CNC(=O)c2c(N)n(CCCN3CCOCC3)c3nc4ccccc4nc23)cc1,i,i,55.1,i,i,i,132.2,107.2,
CCOC(=O)c1sc(Nc2nc3c(OC)cccc3s2)nc1C,i,i,66.0,i,i,i,64.0,56.7,
CC(=O)N1CCC2(CC1)CC(=O)c1cc(OCC(=O)N3CCOCC3)ccc1O2,i,i,70,i,i,i,67,67,
Cc1ccnc(SCc2cc(=O)c(OC(=O)c3ccc(S(=O)(=O)N4CCCC4)cc3)co2)n1,i,i,i,i,i,i,nt,nt,
COc1cc(OC)cc(-c2c(-c3cccs3)c3cc(-c4ccc(OC)c(OC)c4)ccc3n2C)c1,i,i,32.5,nt,i,i,+,170.3,
COc1ccccc1NC(=O)N1CCCC1C(=O)Nc1ccc2c(c1)OCO2 (stereo not given),i,i,28.2,i,i,i,98.5,86.5,
CCOc1ccc(CCNC(=O)c2cc(-c3ccccc3)c(N3CCOCC3)s2)cc1OC,i,nt,nt,nt,nt,nt,nt,nt,
COC(=O)C1CN(Cc2ccccc2)CCS(=O)(=O)N1Cc1cn(Cc2ccc(C)cc2)nn1 (stereo not given),i,nt,nt,nt,nt,nt,nt,nt,
COc1ccc(Nc2nc(Nc3ccc(OC)cc3)nc(SC3=NCCS3)n2)cc1,i,i,41.0,i,i,i,116.3,77.4,
CN(CC(=O)Nc1ccc(F)cc1)C(=O)c1cc(-c2ccco2)nc2ccccc12,i,i,30.0,i,i,i,+,+,
CCCc1cc(=O)oc2cc(C)cc(OC(C)C(=O)NCC3CCC(C(=O)O)CC3)c12 (stereo not given),i,i,69.3,i,i,i,69.8,46.0,
O=C(Cn1c2ccc(F)cc2c2nc3n(c(=O)c21)CCS3)NCC1CCCO1 (stereo not given),i,i,30.4,i,i,i,62.4,54.6,
CCOc1ccc(NC(=O)CN(C)C(=O)c2cc(-c3ccco3)nc3ccccc23)cc1OCC,i,i,61.7,nt,i,i,+,+,
Cc1ccc(NC(=O)CCCC2CCCCC2)c(O)c1,i,i,i,i,i,i,nt,nt,
COc1ccc(/C=C2\SC(=S)N(CCC(=O)Nc3ccc(C(=O)O)cc3)C2=O)cc1,i,i,i,i,i,i,nt,nt,
COc1ccccc1NC(=S)N/N=C/c1cccc(C)c1,i,i,i,i,i,i,nt,nt,
COc1cccc(N2C(=NC(=O)CCC3CCCC3)SC3CS(=O)(=O)CC32)c1 (stereo not given),i,i,i,i,i,i,nt,nt,
CC1(C)Cc2[nH]c(=O)c(C#N)cc2CS1,i,i,i,i,i,i,nt,nt,
COc1ccc(CCNC(=O)c2cc3c(=O)n4cccc(C)c4nc3n(CCCN3CCOCC3)c2=N)cc1,i,i,i,i,i,i,nt,nt,
Cc1cnc2cc(Cl)ccc2c1SCC(=O)O,i,i,i,i,i,i,nt,nt,
O=C(O)C1CCN(C(=O)COc2ccc3c4c(c(=O)oc3c2)CCCC4)CC1,i,i,100,i,i,i,57,48,
